Results filed as inconclusive are left out. Active and inactive are the calls of the source. Rule for the calls, unless noted: active = hit-call score of the fitted dose curve at least 0.9, where 1 is the maximum; inactive = score below 0.9.
Test: CCTE_Simmons_MITO_basal_resp_rate: CCTE's HepG2 Seahorse XF Respirometric Screening Assay at Basal Respiratory State, Simmons Lab (AID 2284001)
Conditions: actives raise or lower the signal
Summary of the method: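 Basal-phase OCR of HepG2 cells on a Seahorse XF96, analysed by bidirectional fit relative to DMSO vehicle; chemicals at 7 concentrations, 125 nM–100 uM final; three biological replicates; fenpyroximate and 2,4-dinitrophenol positive controls.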

SMILES | AC50 | outcome
CCCCC(CC)COC(=O)c1ccccc1C(=O)O (configuration not stated) | 3.97 µM (active) | –
Oc1ccc(C(c2ccc(O)cc2)C(Cl)(Cl)Cl)cc1 | 18.8 µM (active) | –
CCOC(=O)NCCOc1ccc(Oc2ccccc2)cc1 | 21.5 µM (active) | –
CCCCOC(=O)C(C)Oc1ccc(Oc2ccc(C(F)(F)F)cn2)cc1 (configuration not stated) | – | inactive
CCCCOC(=O)[C@@H](C)Oc1ccc(Oc2ccc(C(F)(F)F)cn2)cc1 | – | inactive
O=C(Nc1ccc([N+](=O)[O-])cc1Cl)c1cc(Cl)ccc1O | 1.57 µM (active) | –

Test: CCTE_Simmons_MITO_max_resp_rate: CCTE's HepG2 Seahorse XF Respirometric Screening Assay at Maximal Respiratory State [uncoupled], Simmons Lab (AID 2284002)
Conditions: actives raise or lower the signal
Summary of the method: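 HepG2 oxygen consumption measured on Seahorse XF after FCCP uncoupling, following test compound injection; 7 concentrations from 125 nM to 100 uM final. Readings every 6 min over 72 min, three biological replicates; bidirectional fit versus DMSO.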

SMILES | outcome | AC50
CCCCC(CC)COC(=O)c1ccccc1C(=O)O (configuration not stated) | inactive | –
Oc1ccc(C(c2ccc(O)cc2)C(Cl)(Cl)Cl)cc1 | – | 21.7 µM (active)
CCOC(=O)NCCOc1ccc(Oc2ccccc2)cc1 | – | 19.8 µM (active)
CCCCOC(=O)C(C)Oc1ccc(Oc2ccc(C(F)(F)F)cn2)cc1 (configuration not stated) | inactive | –
CCCCOC(=O)[C@@H](C)Oc1ccc(Oc2ccc(C(F)(F)F)cn2)cc1 | inactive | –
O=C(Nc1ccc([N+](=O)[O-])cc1Cl)c1cc(Cl)ccc1O | – | 0.928 µM (active)

Test: CCTE_Simmons_MITO_inhib_resp_rate: CCTE's HepG2 Seahorse XF Respirometric Screening Assay at Inhibited Respiratory State [full ETC block], Simmons Lab (AID 2284006)
Conditions: actives raise or lower the signal
Summary of the method: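 OCR read-out in the inhibited phase following rotenone/antimycin A, after compound and FCCP injections, in HepG2 cells. Seven concentrations (125 nM to 100 uM final), three biological replicates, 6-min cycles over 72 min; DMSO baseline.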

SMILES | outcome | AC50
CCCCC(CC)COC(=O)c1ccccc1C(=O)O (configuration not stated) | inactive | –
Oc1ccc(C(c2ccc(O)cc2)C(Cl)(Cl)Cl)cc1 | inactive | –
CCOC(=O)NCCOc1ccc(Oc2ccccc2)cc1 | inactive | –
CCCCOC(=O)C(C)Oc1ccc(Oc2ccc(C(F)(F)F)cn2)cc1 (configuration not stated) | inactive | –
CCCCOC(=O)[C@@H](C)Oc1ccc(Oc2ccc(C(F)(F)F)cn2)cc1 | inactive | –
O=C(Nc1ccc([N+](=O)[O-])cc1Cl)c1cc(Cl)ccc1O | – | 1.36 µM (active)

Test: CCTE_Simmons_MITO_viability: CellTiter-Glo Viability Assessment for CCTE's HepG2 Seahorse XF Respirometric Screening Assay [post-hoc], Simmons Lab (AID 2284007; active = hit-call score of the fitted dose curve at least 0.9, where 1 is the maximum)
Conditions: not given
Summary of the method: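 Luciferase-coupled ATP luminescence, single endpoint. HepG2, post-respirometry. Compound 125 nM–100 uM final, 7 conc., 90 min. n=3 biological, technical singles. DMSO vehicle/baseline; dichlone 10 nM–100 uM, 8 conc., as positive control.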

SMILES | outcome
CCCCC(CC)COC(=O)c1ccccc1C(=O)O (configuration not stated) | inactive
CCOC(=O)NCCOc1ccc(Oc2ccccc2)cc1 | inactive
CCCCOC(=O)C(C)Oc1ccc(Oc2ccc(C(F)(F)F)cn2)cc1 (configuration not stated) | inactive
CCCCOC(=O)[C@@H](C)Oc1ccc(Oc2ccc(C(F)(F)F)cn2)cc1 | inactive

Test: CCTE_Shafer_MEA_acute_spike_number: CCTE's Neural Acute Assay for Total Number of Spikes, Shafer Lab (AID 2284008);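 for AC50: curve fitted for decrease in spike count so AC50 reflects inhibitors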
Conditions: not given
Summary of the method: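 Rat primary cortical neurons on 48-well MEA plates, DIV 13 or 15, at 37 C. 40 min baseline then 40 min with compound (0.03-40 uM); spikes detected at 8x rms noise, expressed as percent change from baseline.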

SMILES | outcome | AC50
OB(O)O | inactive | –
C#CCOC(=O)[C@@H](C)Oc1ccc(Oc2ncc(Cl)cc2F)cc1 | inactive | –
Oc1ccc(C(c2ccc(O)cc2)C(Cl)(Cl)Cl)cc1 | – | 4.04 µM (active)
CCNc1nc(N)nc(Cl)n1 | inactive | –
CCCN(CCC)c1c([N+](=O)[O-])cc(C(F)(F)F)c(N)c1[N+](=O)[O-] | inactive | –
COC(=O)c1ccccc1C(=O)O | inactive | –
O=C(O)c1ccccc1 | inactive | –
CC(C)(C)[C@@H](O)[C@@H](Cc1ccc(Cl)cc1)n1cncn1 | inactive | –
O=C(Nc1ccc([N+](=O)[O-])cc1Cl)c1cc(Cl)ccc1O | – | 0.115 µM (active)

Test: CCTE_Shafer_MEA_acute_firing_rate_mean: CCTE's Neural Acute Assay for Mean Firing Rate, Shafer Lab (AID 2284009);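 note: analyzed for loss of signal so actives lower firing rate relative to DMSO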
Conditions: not given
Summary of the method: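 Rat cortical neuron cultures matured to DIV 13 or 15, equilibrated 20 min at 37 C, then recorded 40 min for baseline. Compound (0.03-40 uM) added and a further 40 min recorded; percent change in mean firing rate calculated per well.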

SMILES | outcome | AC50
OB(O)O | inactive | –
C#CCOC(=O)[C@@H](C)Oc1ccc(Oc2ncc(Cl)cc2F)cc1 | inactive | –
Oc1ccc(C(c2ccc(O)cc2)C(Cl)(Cl)Cl)cc1 | – | 4.04 µM (active)
CCNc1nc(N)nc(Cl)n1 | inactive | –
CCCN(CCC)c1c([N+](=O)[O-])cc(C(F)(F)F)c(N)c1[N+](=O)[O-] | inactive | –
COC(=O)c1ccccc1C(=O)O | inactive | –
O=C(O)c1ccccc1 | inactive | –
CC(C)(C)[C@@H](O)[C@@H](Cc1ccc(Cl)cc1)n1cncn1 | inactive | –
O=C(Nc1ccc([N+](=O)[O-])cc1Cl)c1cc(Cl)ccc1O | – | 0.114 µM (active)

Test: CCTE_Harrill_HTTr_Viability_MCF7: CCTE's 6-hour Cell Viability Assessment for the High-Throughput Transcriptomics (HTTr) Platform, in MCF-7 cells cultured in DMEM + 10% fetal bovine serum, Harrill Lab (AID 2284010)
Conditions: not given
Summary of the method: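 PI exclusion, high-content imaging; 8-pt dilution series, 6 h exposure; bidirectional fit vs DMSO (neg. ctrl/baseline); gain of signal = loss of membrane integrity.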

SMILES | outcome | AC50
OB(O)O | inactive | –
C#CCOC(=O)[C@@H](C)Oc1ccc(Oc2ncc(Cl)cc2F)cc1 | inactive | –
CCN(CC)C(=O)c1cccc(C)c1 | inactive | –
CCCCCOC(=O)COc1cc(N2C(=O)C3=C(CCCC3)C2=O)c(F)cc1Cl | inactive | –
CCCCC(CC)COC(=O)c1ccccc1C(=O)O (configuration not stated) | inactive | –
COCCO | inactive | –
Oc1ccc(C(c2ccc(O)cc2)C(Cl)(Cl)Cl)cc1 | inactive | –
CCOC(=O)c1ccc(O)cc1 | inactive | –
CCOC(=O)C(C)Oc1ccc(Oc2cnc3cc(Cl)ccc3n2)cc1 (configuration not stated) | inactive | –
CCNc1nc(N)nc(Cl)n1 | inactive | –
C#C[C@]1(O)CC[C@H]2[C@@H]3CCC4=CC(=O)CC[C@@H]4[C@H]3CC[C@@]21CC | inactive | –
CCCOC(=O)NCCCN(C)C | inactive | –
c1ccc(Nc2ccccc2)cc1 | inactive | –
CCOC(=O)NCCOc1ccc(Oc2ccccc2)cc1 | inactive | –
CCC(C)OC(=O)N1CCCCC1CCO (configuration not stated) | inactive | –
COc1c(Cl)ccc(Cl)c1C(=O)O | inactive | –
CCCN(CCC)c1c([N+](=O)[O-])cc(C(F)(F)F)c(N)c1[N+](=O)[O-] | – | 68.1 µM (active)
COC(=O)c1ccccc1C(=O)O | inactive | –
O=C(O)c1ccccc1 | inactive | –
COC(=O)c1ccc(I)cc1S(=O)(=O)NC(=O)Nc1nc(C)nc(OC)n1 | inactive | –
CCC(O)=C1C(=O)CC(C(=O)O)CC1=O (configuration not stated) | inactive | –
CCCCOC(=O)C(C)Oc1ccc(Oc2ccc(C(F)(F)F)cn2)cc1 (configuration not stated) | inactive | –
CCCCOC(=O)[C@@H](C)Oc1ccc(Oc2ccc(C(F)(F)F)cn2)cc1 | inactive | –
CCCCCCC(C)OC(=O)COc1nc(F)c(Cl)c(N)c1Cl (configuration not stated) | inactive | –
CC(C)(C)[C@@H](O)[C@@H](Cc1ccc(Cl)cc1)n1cncn1 | inactive | –
CCN(Cc1c(F)cccc1Cl)c1c([N+](=O)[O-])cc(C(F)(F)F)cc1[N+](=O)[O-] | inactive | –
O=C(Nc1ccc([N+](=O)[O-])cc1Cl)c1cc(Cl)ccc1O | inactive | –
